AmpC detergent – blocks E. coli AmpC beta-lactamase in detergent assay; AmpC hydrolysis of nitrocefin, absorbance 480 nm, 0.01% Triton; Potency, µM (doses to about 114 µM), actives largely listed as inhibitors; P00811; 370,000 compounds, 0.041% hits; note: nearly all actives have a fitted effect of over 25% in size
Target sequence (P00811 whole entry, looked up): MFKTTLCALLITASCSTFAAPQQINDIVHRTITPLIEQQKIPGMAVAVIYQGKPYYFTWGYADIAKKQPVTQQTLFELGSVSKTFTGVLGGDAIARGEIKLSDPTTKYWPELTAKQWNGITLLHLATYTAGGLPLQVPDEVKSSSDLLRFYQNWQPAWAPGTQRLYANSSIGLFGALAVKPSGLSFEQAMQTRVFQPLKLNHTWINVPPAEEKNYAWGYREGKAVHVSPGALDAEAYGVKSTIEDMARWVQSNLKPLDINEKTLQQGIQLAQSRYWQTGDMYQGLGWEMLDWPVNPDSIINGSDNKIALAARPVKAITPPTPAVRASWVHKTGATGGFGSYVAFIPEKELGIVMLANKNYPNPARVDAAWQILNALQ
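20 mM phosphate pH 7.0 + 0.01% (detergent screen) or 0.0001% Triton X-100; 5.3 nM AmpC reagent; cpd preinc 15 min RT; nitrocefin (800 uM stock) to start; A480 q20 s × 4 min; Activity was normalised to no-enzyme and no-compound control wells.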
Pf growth 96h – P. falciparum growth inhibition at 96 hour, primary screen for plastid delayed-death inhibitors. Potency, µM (titrated, usually from 28.7 µM), actives largely listed as inhibitors. AID 504834. P. falciparum luciferase reporter growth, 96 h. 320,000 compounds, 6.9% hits
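Compounds incubated with erythrocytes infected by luciferase-expressing P. falciparum (2% hematocrit, 0.05% parasitemia final) for 96 hours, 37 C in 5% CO2. Growth inhibition scored as decreased luciferase luminescence.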
Sm TGR inh – inhibitors of Schistosoma mansoni thioredoxin glutathione reductase; AID 485364; Q962Y6; 360,000 compounds, 3% hits; purified TGR, DTNB reduction, TNB absorbance 405 nm; Potency, µM (doses to about 114 µM), hits mostly inhibitors; note: nearly all actives have a fitted effect of over 60% in size
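First, TGR (20 nM dispensed) and NADPH were mixed with compound. Second, a 15 min room-temperature incubation followed. Third, further NADPH and then DTNB were added to start the reaction. Finally, TNB absorbance was monitored kinetically.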
Pf growth 48h – inhibits P. falciparum growth in the first generation, 48 h; AID 504832; 310,000 compounds, 5.9% hits; P. falciparum luciferase growth in erythrocytes, 48 h; Potency, µM (series often up to 28.7 µM), hits mostly inhibitors
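Compounds are pin-transferred into medium, infected erythrocytes (2% hematocrit, 0.1% parasitemia final) are added, and plates sit one parasite generation at 37 C in 5% CO2. Detection reagent is then added and luminescence measured.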
SARS PLP yeast – SARS-CoV PLP inhibition in yeast; S. cerevisiae expressing SARS-CoV PLpro, growth rescue; Potency, µM (top dose mostly 32.9 µM), hits mostly activators; 330,000 compounds, 0.19% hits; calls by dose curve; note: nearly all actives have a fitted effect of over 55% in size
AmpC inh no detg – AmpC beta-lactamase inhibition without detergent | P00811 | AmpC nitrocefin hydrolysis, absorbance 480 nm, 0.0001% Triton | Potency, µM (highest dose often 57.1 µM), hits mostly inhibitors | 330,000 compounds, 0.52% hits; note: nearly all actives have a fitted effect of over 20% in size
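20 mM phosphate pH 7.0 + 0.01% (detergent screen) or 0.0001% Triton X-100; 5.3 nM AmpC reagent; cpd preinc 15 min RT; nitrocefin (800 uM stock) to start; A480 q20 s × 4 min; Activity was normalised to no-enzyme and no-compound control wells.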
Numbers stand for hits; 0 = inactive; ? = inconclusive; - = no result given. Hits are enriched below; roughly 12% of the tested compounds scored in any of these assays. Unless noted, calls come from the whole dose curve; as a rule, active = well fitted curve in the direction sought with a large enough effect; inconclusive = small, poorly fitted or top-dose-only effect, or another doubt; inactive = no such curve, though single readings can be large; an effect the other way counts as inactive or inconclusive.

SMILES	AmpC detergent	Pf growth 96h	Sm TGR inh	Pf growth 48h	SARS PLP yeast	AmpC inh no detg
Cc1cc(C(=O)OCC(=O)N2CC(C)OC(C)C2)c2ccccc2n1 (stereo not drawn)	?	0	0	0	0	0
CCOC(=O)c1c(NC(=S)Nc2ccc(Cl)cc2)sc2c1CCN(C)C2	?	?	0	?	0	0
Cc1ccc(S(=O)(=O)C(CNS(=O)(=O)c2ccc(F)c(C(F)(F)F)c2)c2ccco2)cc1 (stereo not drawn)	0	-	0.32µM	-	-	-
COC(=O)CCc1c(COC(C)=O)[nH]c(C(=O)OCc2ccccc2)c1C	0	?	3.5µM	?	0	0
COc1cccc(-c2cccc(NC(=O)C3CCN(Cc4ccc(C)o4)CC3)c2)c1	0	0	50µM	0	0	0
CCOC(=O)c1ccc(NC(=O)CSc2nc3ncc(Br)c(C)c3[nH]2)cc1	0	-	0	-	-	-
Cn1cc(CN2C[C@]3(C)C[C@H]2CC(C)(C)C3)c(-c2ccc3c(c2)OCCO3)n1	0	?	0	0	0	0
COc1cccc(Nc2nc(CC(C)=O)ns2)c1	0	?	0	0	0	0
O=C(CN1C(=O)S/C(=C\c2ccc(-c3cc(C(=O)O)ccc3Cl)o2)C1=O)Nc1ccc2c(c1)OCO2	79µM	0	0	0	0	0
CCOc1ccc2ccccc2c1C(=O)NCC(c1ccc(N(C)C)cc1)N(C)C (stereo not drawn)	?	0	0	0	0	0
CCc1cccc(NC(=O)Cn2nc(C)c3sc4ccccc4c3c2=O)c1	0	-	0	-	-	-
Cc1nn(CC(=O)N2CCN(C34CC5CC(CC(C5)C3)C4)CC2)c(C)c1[N+](=O)[O-]	0	?	0	0	0	0
CC1Sc2ccc(S(=O)(=O)N3CCC(C(=O)N(C)Cc4ccco4)CC3)cc2NC1=O (stereo not drawn)	0	0	0	12µM	0	0
Cc1ccc(-c2nc(CN(C)C3CCOC3)c(C)o2)s1 (stereo not drawn)	0	0	0	0	0	0
Cc1noc(C(=O)Nc2cccc(Cl)c2)c1Cl	0	9.3µM	0	0	0	0
CCC(C)(C)n1nnnc1C(c1ccc2ncccc2c1)N1CCN(c2ccc(O)cc2)CC1 (stereo not drawn)	0	?	50.1µM	?	0	0
Cn1cc(C(=O)NCc2cccnc2)c(=O)c2cc(S(=O)(=O)N3CCCCCC3)ccc21	0	6.6µM	0	0	0	0
COc1ccc2c(c1)-c1ccccc1S(=O)(=O)N2C(C)=O	0	11.7µM	0	0	0	0
O=C(Nc1cccnc1)c1ccc2c(c1)C(=O)N(Cc1cccnc1)C2=O	0	9.3µM	0	0	0	0
CC(=O)Nc1ccc(OCC(=O)NCc2ccc3c(c2)OCO3)cc1	?	0	0	?	0	0
CCN(CCO)CCCC(C)Nc1ccnc2cc(Cl)ccc12 (stereo not drawn)	-	0.17µM	-	0.15µM	-	-
Cc1ccc2c(c1)[C@H]1[C@H](CO2)[C@H](c2ccccc2)[C@]2(C)C(=O)Nc3cc(Cl)ccc3C(=O)N12	?	9.3µM	0	8.3µM	0	0
Cc1ccc(C)c(N(CC(=O)NCCSCc2ccco2)S(C)(=O)=O)c1	?	?	20µM	?	0	0
CC(=O)Nc1ccc(C(=O)Nc2ccc(S(=O)(=O)N3CCCCC3)cc2)cc1	0	0	0	?	0	0
Cc1cc(O)c(C(c2ccccc2Cl)N2CCN(c3ccccc3)CC2)c(=O)n1Cc1ccco1 (stereo not drawn)	0	-	2.8µM	-	-	-
CCOC(=O)C1CCCN(C(=O)C2CCN(S(=O)(=O)c3ccc4ccccc4c3)CC2)C1 (stereo not drawn)	0	0	0	0	0	0
CCn1c(CNC(=O)c2ccc(OC)cc2)nnc1SCC(=O)Nc1cccc(C)c1	?	-	0	-	-	-
O=C(NCCc1c[nH]c2ccccc12)c1ccco1	0	0	0	0	-	0
Cc1c2cnn(CC(=O)NCc3ccc(F)cc3)c(=O)c2c(C)n1Cc1cccc(Cl)c1	0	-	0	-	-	-
COc1ccc(NC(=O)Cn2nnc(-c3nc(-c4ccncc4)no3)c2N)cc1OC	0	-	0	-	-	-

Screens as filed in PubChem.
